Screening data deposited in PubChem by National Center for Advancing Translational Sciences (NCATS).
TRHR enhancer = allosterically enhances the human TRH receptor | P34981 | TRHR cells, fluo-8 calcium fluorescence, EC20 TRH enhancement | enhancement, % at 2 µM | actives 0.66% (n = 360,000); in the data active means enhancement above about 30%; further: 0% is about no effect
Target sequence (P34981 whole entry, looked up): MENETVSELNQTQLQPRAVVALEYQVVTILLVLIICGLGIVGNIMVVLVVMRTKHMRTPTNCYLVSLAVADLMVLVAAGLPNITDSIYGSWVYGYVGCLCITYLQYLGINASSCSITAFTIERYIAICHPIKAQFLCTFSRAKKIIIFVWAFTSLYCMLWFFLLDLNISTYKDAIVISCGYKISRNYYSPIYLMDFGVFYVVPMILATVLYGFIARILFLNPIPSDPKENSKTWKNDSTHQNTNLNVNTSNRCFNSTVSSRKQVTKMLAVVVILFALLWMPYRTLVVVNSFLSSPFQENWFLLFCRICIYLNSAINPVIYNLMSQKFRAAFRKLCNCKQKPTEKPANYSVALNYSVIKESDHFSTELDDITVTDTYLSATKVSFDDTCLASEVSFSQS
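Enhancer read-out: after compound pinning and an initial kinetic agonist-mode read, an EC20 of TRH (10 nM final) was injected and fluo-8 calcium signal (Ex 480/Em 530) followed at 1 s/cycle for 100 cycles in TRHR-expressing cells.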
USP1 inh = blocks the human USP1/UAF1 deubiquitinase complex; O94782; recombinant USP1/UAF1, Ub-Rhodamine cleavage fluorescence; Potency, µM (highest dose often 57.1 µM), without a hit: at the top dose activity change, negative = inhibition, actives largely listed as inhibitors; actives 0.23% (n = 390,000); AID 743255; active means well fitted inhibition curve with a large enough effect; inconclusive means small, poorly fitted or top-dose-only effect; inactive means no such curve, though single readings can be large or run the other way; further: potency means the concentration at half of the fitted maximal effect; on the % scale 0 is the no-effect control and ±100 the full control effect; nearly all actives have a fitted effect of over 60% in size
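In this screen, compounds sit with the deubiquitinase complex (1nM) for 15 min at room temperature before Ub-Rho is added at 150nM final. Fluorescence rise is then followed for 6 reads every 60 seconds.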
D1 antagonist = blocks dopamine activation of the human D1 receptor; actives 3.2% (n = 360,000); HEK293 TREx D1 cells, calcium flux, dopamine EC80; stronger effect = lower value; activity change, negative = inhibition, % at 10 µM; P21728; in the data active means activity change below about -30%; further: on the % scale 0 is the no-effect control and ±100 the full control effect
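Cells carrying a force-coupled, tetracycline-inducible human D1 receptor report calcium flux. Each well gets a 10 s baseline, compound with 180 s monitoring, then an EC80 dopamine stimulus with a second 180 s kinetic read.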
D1 ag = activates the human D1 dopamine receptor | P21728 | actives 1% (n = 360,000) | activation, % at 2 µM | HEK293 T-REx D1 cells, calcium flux, agonist mode | AID 504660; further: 0% is about no effect
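Agonism was scored from calcium flux recorded over 180 s (1 read/s) after pintool compound addition, following a 10-cycle baseline. Cells were inducible force-coupled HEK293 TREx D1, plated overnight at 30 C and loaded with no-wash calcium dye.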
TRHR agonist = activates the human TRH receptor | actives 0.18% (n = 360,000) | AID 493084 | TRHR cells, calcium flux fluo-8, FDSS agonist mode | activation, % at 2 µM; further: 0% is about no effect
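Agonist-mode FDSS calcium read (Ex 480/Em 530, 1 s cycles) in 1536-well TRHR cells with fluo-8 dye, after 10-cycle baseline and 23 nL compound addition; TRH at EC20 (10 nM final) added afterwards for the enhancer phase.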
D1 potentiator = human D1 dopamine receptor positive modulation | HEK293 TREx D1 cells, calcium flux, dopamine EC20 potentiation | potentiation, % at 10 µM | actives 0.036% (n = 360,000) | AID 504651; in the data active means potentiation above about 30%; further: 0% is about no effect
An asterisk follows results filed as active; ? = inconclusive; · = no result shown. Rows were chosen to be rich in hits. Some 4.4% of all compounds tested hit in one or more screens of this group. Unless noted, no stated cut-off is given here; in the data, active means activation above about 30%; inactive means the rest.

SMILES | TRHR enhancer | USP1 inh | D1 antagonist | D1 ag | TRHR agonist | D1 potentiator
O=C(N/N=C/c1ccncc1)c1cc2c(ccc3ccccc32)o1 | -10 | -30% | -32* | 2 | -1 | 0
COC(=O)c1c(NC(C)=O)sc2c1CCCCC2 | -2 | -17% | 31 | 1 | 0 | 4
Cc1cc(Br)ccc1NC(=O)CN(C)C(=O)C1CSC2(C)CCC(=O)N12 (centres undefined) | -5 | -16% | -33* | 2 | 0 | ·
OCC1(Cc2ccccc2)CCN(Cc2cnc(-c3cccc4ccccc34)nc2)CC1 | 16 | -23% | -24 | 5 | -2 | -7
COc1ccc(NC(=O)CN2C(=O)CSc3ccc(S(=O)(=O)N(C)C)cc32)cc1Cl | 8 | -12% | -15 | 2 | 0 | -3
Clc1ccc(CCNC(c2cccc(Cl)c2)c2nnc(-c3ccccc3)o2)cc1 (centres undefined) | -4 | -26% | 11 | 24 | 3 | -1
COc1ccccc1N1CCN(c2ncnc3c2cnn3C)CC1 | 9 | 4% | 11 | -1 | 0 | 1
COCC1CCN(Cc2nc(-c3ccc4c(c3)OCO4)no2)C1 (centres undefined) | -10 | -22% | 1 | 2 | 1 | 3
O=C1C(Cl)=C(N2CCC(C(=O)O)CC2)C(=O)c2ccccc21 | -1 | 25µM* | 8 | 4 | 0 | -2
O=C(NCCc1ccccc1)c1ccnc(/C=N/O)c1 | 5 | -19% | -34* | 1 | 1 | -11
COc1cccc(C(=O)N(C)CC2CCN(CCc3cccc(C(F)(F)F)c3)CC2)c1 | 4 | -13% | -32* | -3 | 0 | 5
CN(C)C=Nc1nonc1-c1ccccc1 | -1 | 3% | 5 | 2 | 0 | -2
COc1cc(C2CC(=O)Nc3c2c(C)nn3-c2nncc(-c3ccccc3)n2)cc(OC)c1OC (centres undefined) | -3 | -11% | -16 | 0 | 1 | -3
O=C1/C(=C/c2cccs2)CCC/C1=C\c1cccs1 | 7 | -7% | 3 | 11 | 3 | -2
Cc1ccccc1NC(=O)CSc1nc(-c2cccs2)nc2cc(=O)[nH]n12 | 4 | -12% | -37* | 2 | 0 | 8
O=C(CCc1ccccc1)Nc1ccccc1[N+](=O)[O-] | 4 | -11% | -36* | 0 | -1 | -9
Cc1ccc(N2CCN(CCc3nc4cc(NC(=O)c5ccco5)ccc4n3C)CC2)cc1 | -1 | 1% | -12 | -1 | -1 | -1
COc1cc(C2CC(=O)Nc3c2c(=O)[nH]c2nc4ccccc4n32)ccc1O (centres undefined) | 0 | -17% | -49* | 0 | -2 | -4
CCCOc1ccc(C2c3c(oc4ccc(F)cc4c3=O)C(=O)N2CCc2ccc(OC)cc2)cc1 (centres undefined) | 2 | -18% | 5 | -1 | -1 | 1
CCCCOc1ccc(C2c3c(oc4ccc(C)cc4c3=O)C(=O)N2CCCN(C)C)cc1OCC (centres undefined) | -6 | 2% | -3 | 2 | 2 | -2
CCOC(=O)c1cn[nH]c1N | 5 | 8% | -3 | 3 | -1 | 8
COc1ccccc1/C=C/c1nc(C#N)c(NC2CCCCC2)o1 | 1 | 9% | 2 | 0 | -1 | 2
N#Cc1c(C#N)c(O)c2ccccc2c1O | -3 | ? | -11 | 3 | 1 | -5
CCOc1ccccc1CN1CCN(Cc2c[nH]c3ccccc23)CC1CCO (centres undefined) | -6 | -19% | -9 | 2 | -1 | -7
COc1ccc(N(C)C(=O)c2cc(S(=O)(=O)N3CCc4ccccc43)cn2C)c(OC)c1 | 7 | 3% | -55* | 0 | 0 | -4
SMILES | TRHR enhancer | USP1 inh | D1 antagonist | D1 ag | TRHR agonist | D1 potentiator
COc1cccc(/C(O)=C/c2nc3ccc(C(=O)NCCc4cccc(C)c4)cc3[nH]c2=O)c1 | -1 | 2% | -41* | 46* | 18 | -8
CCc1ccccc1N1CCN(S(=O)(=O)c2ccc(F)c(C)c2)CC1 | -5 | -11% | -37* | 7 | 1 | -2
COc1ccc(-n2cc(C(=O)NCc3ccc(Cl)cc3)c3ccccc3c2=O)cc1 | 2 | -15% | 0 | 9 | 0 | -2
O=C(O)COc1ccccc1/C=N/NC(=O)CSc1nnc(SCc2cccc3ccccc23)s1 | 5 | -19% | -2 | 35* | -1 | -1
Cc1cccc(C(=O)NC(NCCc2ccccc2)C(Cl)(Cl)Cl)c1 (centres undefined) | 3 | -1% | -41* | 19 | -1 | -4
OC(CNc1ccccc1)COc1ccc(OCC(O)CNc2ccccc2)cc1 (centres undefined) | 2 | -3% | -40* | 18 | 2 | -7
CCOC(=O)C(Cc1ccccc1)NC(=O)CCc1nnc2ccc(N3CCCCC3)nn12 (centres undefined) | -4 | -13% | -33* | 2 | 1 | -5
O=C(CCC(=O)N1CCCC1)Nc1ccc(Cl)c(Cl)c1 | -6 | -3% | -33* | 0 | 0 | -1
COc1c(Cl)cc(C(=O)Nc2ccccc2-c2ccccc2)cc1Cl | 11 | -9% | -31* | 3 | 1 | 3
COCCNC(=O)CSc1nc2cc3c(cc2c(=O)n1CCCC(=O)NCc1ccc2c(c1)OCO2)OCO3 | -1 | -16% | 12 | 1 | 0 | 0
Cc1cnn(-c2cc(N/N=C/c3cccc(F)c3)ncn2)c1 | 36* | 2% | 2 | 0 | -3 | -9
CN(C)S(=O)(=O)c1cccc(NC(=S)NCc2ccco2)c1 | 39* | -27% | 6 | 11 | 2 | 0
C=CCNC(=S)NNC(=O)c1ccc(OCCC)cc1 | 0 | -20% | 5 | 0 | 0 | -2
O=C(CSc1nnc(-c2ccccc2)c(-c2ccccc2)n1)Nc1ccccc1Cl | -4 | ? | 12 | 6 | 0 | -1
CCN(c1ccccc1)S(=O)(=O)c1ccc(C(=O)Nc2nnc(-c3ccco3)o2)cc1 | 9 | 5% | -7 | 6 | -1 | -3
COc1ccc(CN2CCN(c3ccccc3OC)CC2)c(OC)c1 | -3 | -12% | -46* | 4 | 0 | 4
CCOC(=O)c1nn2c(C(F)(F)F)cc(-c3ccc(OC)cc3)nc2c1Br | 0 | -19% | 23 | 35* | 0 | -6
CN(C)c1ccc(C(=S)N2CCN(c3ccc([N+](=O)[O-])cc3)CC2)cc1 | 1 | -11% | -32* | 1 | 0 | -4
